The structures appear in SMILES notation. Several values for one entry are separate records, joined by “and”; a condition that tells them apart may be missing. Equal values may be shown once. A number with no mark means an inactive call. Records with an inconclusive call do not appear. Activity calls are given as the source filed them. Unless noted, the call rests on the fitted dose curve.

From PubChem BioAssay (Tox21) come the findings set out here.

Assay [1] can be described thus: Nuclear factor erythroid 2-related factor 2/antioxidant responsive element (Nrf2/ARE) small molecule agonists: qHTS cell viability counter screen in human keratinocytes (AID 1919968; active means well fitted curve in the direction sought with a large enough effect in the repeat runs; an effect the other way counts as inactive or inconclusive; further: nearly all actives have a fitted effect of over 55% in size; further: potency means the concentration at half of the fitted maximal effect). In short, it runs like this:
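Viability counter-screen: KeratinoSens reporter cells, DMSO-delivered compounds, 23 h at 37 C, CellTiter-Fluor fluorescence.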
On the technique in general: In qHTS, concentration-response curves come from the screen itself.

Assay [2] in a line: Nuclear factor erythroid 2-related factor 2/antioxidant responsive element (Nrf2/ARE) small molecule agonists: luciferase reporter gene qHTS assay in human keratinocytes (AID 1919969). Further: nearly all actives have a fitted effect of over 35% in size. Further: potency means the concentration at half of the fitted maximal effect. In general terms: Reporter assays use an easily measured gene product as a stand-in for the process of interest.
In assay [3] the target is Gonadotropin-releasing hormone receptor (Homo sapiens) (UniProt P30968). Put plainly: Human gonadotropin-releasing hormone receptor (GnRHR) small molecule agonists, calcium flux assay in GnRHR-HEK293 cells (AID 1920063). Further: nearly all actives have a fitted effect of over 35% in size. In short, it runs like this:
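Tox21-format agonist screen using human GnRHR-expressing HEK293 cells and a fluorescent calcium dye; kinetic 3-min fluorescence reading after compound addition, 15-point concentration series run in triplicate.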

Assay [4] deals with KiSS-1 receptor (Homo sapiens) (UniProt Q969F8). Put plainly: Human kisspeptin (KISS1R) small molecule agonists, calcium flux assay in KISS1R-HEK293 cells (AID 1920064; active means well fitted curve in the direction sought with a large enough effect in the repeat runs; an effect the other way counts as inactive or inconclusive). In short, it runs like this:
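Intracellular calcium mobilization in KISS1R-HEK293 cells was recorded by fluorescence (Ex/Em 480/540) for 3 min following compound addition to cells pre-loaded 1 h with calcium dye.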
Background: A change in cytosolic calcium serves as a functional read-out for many receptors and channels.

Assay [5] is described as follows: G protein-coupled receptor (GPCR) small molecule agonists, calcium flux assay: HEK293 wild type cell line counter screen (AID 1920065). In short, it runs like this: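 In this agonist-mode screen, ATP is the positive control and DMSO the vehicle. Cells grow 18 h before a 1 h dye incubation at 37 C; signal is taken at Ex/Em 480/540 over 3 min.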
The nature of assay [6]: p53 small molecule agonists, cell-based qHTS assay with human liver microsomes (AID 1963577).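 Further: p53 response element beta-lactamase reporter cells with liver microsomes plus NADPH.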 In short, it runs like this:
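p53RE-bla cells; 5 h settle, 37 C/5% CO2; cpd + HLM 0.5 mg/mL + NADPH 0.5 mg/mL (final); 16 h 37 C; LiveBLAzer 2 h RT dark; fluorescence readout.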

A short description of assay [7]: p53 small molecule agonists, cell-based qHTS assay with human liver microsomes: qHTS cell viability counter screen (AID 1963579). Further: nearly all actives have a fitted effect of over 45% in size. Further: potency means the concentration at half of the fitted maximal effect. In short, it runs like this:
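Luminescent CellTiter-Glo read-out, 30 min at room temperature, gauged cytotoxicity in p53RE-bla cells exposed 16 h at 37 C to DMSO-dissolved compounds with metabolic activation by human liver microsomes and NADPH, each 0.5 mg/mL final.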

A short description of assay [8]: p53 small molecule agonists, cell-based qHTS assay: qHTS cell viability counter screen (AID 1963581). Further: nearly all actives have a fitted effect of over 45% in size. Further: potency means the concentration at half of the fitted maximal effect. In short, it runs like this:
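Compounds are pinned onto HCT-116 p53RE-bla cells and left 16 h at 37 C. Following the reporter FRET read, ATP is quantified by CellTiter-Glo luminescence after 30 min at room temperature.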

A short description of assay [9]: p53 small molecule agonists, cell-based qHTS assay (AID 1963582; active means well fitted activation curve with a large enough effect in the signal ratio in the repeat runs, not every such curve was filed as active; the % refers to the signal ratio). In short, it runs like this:
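Agonist activity was scored from beta-lactamase FRET fluorescence in p53RE-bla cells treated 16 h at 37 C with compounds in DMSO, substrate incubation being 2 h at room temperature.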

The target of assay [10] is 5-hydroxytryptamine receptor 2A (Homo sapiens) (UniProt P28223). The assay can be described thus: 5-hydroxytryptamine receptor 2A (HTR2A) small molecule antagonists, cell-based qHTS assay (AID 1963586). Further: nearly all actives have a fitted effect of over 45% in size. Further: potency means the concentration at half of the fitted maximal effect. Summed up:
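Antagonist-mode intracellular calcium assay: DOI (4 nM) added after 5 min compound pre-incubation at room temperature to dye-loaded HTR2A-CHO cells. Fluorescence followed for 3 min, sampled every second.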

The target is the same in assay [11]. The assay can be described thus: 5-hydroxytryptamine receptor 2A (HTR2A) small molecule agonists, cell-based qHTS assay (AID 1963587). Further: nearly all actives have a fitted effect of over 30% in size. In short, it runs like this:
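HTR2A-CHO cells, plated 18 h at 37 C/5% CO2, dye-loaded 1 h at 37 C; compounds in DMSO added by pin tool (agonist mode). Intracellular calcium flux read as kinetic fluorescence on FDSS over 2 min at 1 s intervals.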

For assay [12], the target named is Muscarinic acetylcholine receptor M1 (Homo sapiens) (UniProt P11229). Put plainly: Cholinergic receptor muscarinic 1 (CHRM1) small molecule antagonists, cell-based qHTS assay (AID 1963588). Further: nearly all actives have a fitted effect of over 40% in size. In short, it runs like this:
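CHRM1-CHO calcium-flux assay, antagonist mode. Cells were seeded 18 h, dye-loaded 1 h at 37 C and given compound for 5 min at RT, then acetylcholine was added at 50nM. FDSS fluorescence was read 3 min; 15 concentrations, three runs.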

The target is the same in assay [13]. Put plainly: Cholinergic receptor muscarinic 1 (CHRM1) small molecule agonists, cell-based qHTS assay (AID 1963589). Further: nearly all actives have a fitted effect of over 35% in size. Summed up:
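Stable CHRM1-CHO cells (human receptor) were incubated 18 h, dye-loaded for 1 h at 37 C and exposed to test compounds for agonist activity, with calcium-dependent fluorescence followed kinetically.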

The nature of assay [14]: cAMP Responsive Elements (CRE) small molecule agonists, cell-based qHTS assay (AID 1963590). In short, it runs like this:
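FRET-based beta-lactamase readout (LiveBLAzer B/G, 2 h RT) quantified CRE activation in HEK 293T CRE-bla cells after 3 h treatment with DMSO-dissolved compounds.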

Assay [15] is described as follows: cAMP Responsive Elements (CRE) small molecule antagonists, cell-based qHTS assay (AID 1963591; active means well fitted inhibition curve with a large enough effect in the signal ratio in the repeat runs, not every such curve was filed as active; the % refers to the signal ratio; further: potency means the concentration at half of the fitted maximal effect). In short, it runs like this:
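qHTS in CRE-bla HEK 293T cells: compound in DMSO, then 0.25 uM NKH477 (final), 3 h at 37 °C/5% CO2; beta-lactamase FRET read-out after 2 h substrate incubation.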

Assay [16] deals with Beta-2 adrenergic receptor (Homo sapiens) (UniProt P07550). The assay can be described thus: Adrenergic beta2 receptor (ADRB2) small molecule antagonists, cell-based qHTS assay (AID 1963592). Further: series mostly up to about 92 µM; nearly all actives have a fitted effect of over 50% in size. In short, it runs like this: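 Cells (CHO, stable ADRB2 overexpression) incubated 18-20hr at 37C; compounds added from DMSO; agonist mix (1nM isoproterenol, 100uM IBMX, 25uM Ro-20-1724) added; 0.5hr RT; d2-cAMP and anti-cAMP-cryptate added; 1hr RT; 665/615 nm read.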
Beta-2 adrenergic receptor (Homo sapiens), sequence (P07550 whole entry, looked up): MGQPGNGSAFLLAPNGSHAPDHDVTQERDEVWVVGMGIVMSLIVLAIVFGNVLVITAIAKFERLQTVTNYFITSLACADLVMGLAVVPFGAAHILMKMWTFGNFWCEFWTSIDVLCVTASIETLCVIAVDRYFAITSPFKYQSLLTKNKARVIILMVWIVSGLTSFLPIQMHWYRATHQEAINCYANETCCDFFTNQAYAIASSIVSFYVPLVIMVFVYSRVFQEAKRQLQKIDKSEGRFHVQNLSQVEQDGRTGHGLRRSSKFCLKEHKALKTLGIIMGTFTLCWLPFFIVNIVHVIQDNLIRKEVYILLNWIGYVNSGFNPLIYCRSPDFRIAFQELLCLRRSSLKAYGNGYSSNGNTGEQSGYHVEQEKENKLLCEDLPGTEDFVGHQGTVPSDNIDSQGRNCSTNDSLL

Assay [17] shares this target. The assay can be described thus: Adrenergic beta2 receptor (ADRB2) small molecule agonists, cell-based qHTS assay (AID 1963593).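 Further: CHO cells stably overexpressing human ADRB2.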 In short, it runs like this:
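CHO cells stably over-expressing ADRB2 were plated overnight at 37C, then dosed with compounds plus a stimulation mix containing 100uM IBMX and 25uM Ro-20-1724 for 0.5hr at room temperature. cAMP was measured by HTRF competition, 1hr.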

The target of assay [18] is D(2) dopamine receptor (Homo sapiens) (UniProt P14416). The assay can be described thus: Dopamine D2 receptor (DRD2) small molecule antagonists, cell-based qHTS assay (AID 1963595; active means well fitted inhibition curve with a large enough effect in the signal ratio in the repeat runs, with a control signal flat; the % refers to the signal ratio). In short, it runs like this:
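Antagonist mode in DRD2-HEK293 cells: after compound addition with 0.1 mM Ro20-1724, cells received quinpirole (12 nM) and NKH477 (200 nM) for 30 min at room temperature; HTRF cAMP read after 1 h detection.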

For assay [19] the target is unchanged. The assay can be described thus: Dopamine D2 receptor (DRD2) small molecule agonists, cell-based qHTS assay (AID 1963594). Further: nearly all actives have a fitted effect of over 35% in size. In short, it runs like this:
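HEK293 cells stably expressing DRD2 were cultured 24 h at 37 C, then given Ro20-1724 (0.1 mM final) and compounds for 10 min at room temperature. NKH477 (200nM) was then added for 30 min. cAMP was read by HTRF.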
On the % scale 0 is the no-effect control and ±100 the full control effect.

5-hydroxytryptamine receptor 2A (Homo sapiens), sequence (P28223 whole entry, looked up): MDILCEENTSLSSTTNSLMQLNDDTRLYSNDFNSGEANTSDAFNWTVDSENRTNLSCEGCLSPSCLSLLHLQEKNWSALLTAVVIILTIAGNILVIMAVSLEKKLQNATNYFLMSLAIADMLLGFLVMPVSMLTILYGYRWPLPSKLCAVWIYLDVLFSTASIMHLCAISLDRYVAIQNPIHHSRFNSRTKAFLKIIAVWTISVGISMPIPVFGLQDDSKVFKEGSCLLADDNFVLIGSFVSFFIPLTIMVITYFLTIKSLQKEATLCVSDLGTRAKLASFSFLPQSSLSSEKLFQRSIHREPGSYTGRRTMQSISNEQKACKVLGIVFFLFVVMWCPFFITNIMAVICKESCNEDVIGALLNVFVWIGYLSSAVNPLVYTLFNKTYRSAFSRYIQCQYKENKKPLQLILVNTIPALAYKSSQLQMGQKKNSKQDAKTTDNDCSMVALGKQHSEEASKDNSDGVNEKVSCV
Muscarinic acetylcholine receptor M1 (Homo sapiens), sequence (P11229 whole entry, looked up): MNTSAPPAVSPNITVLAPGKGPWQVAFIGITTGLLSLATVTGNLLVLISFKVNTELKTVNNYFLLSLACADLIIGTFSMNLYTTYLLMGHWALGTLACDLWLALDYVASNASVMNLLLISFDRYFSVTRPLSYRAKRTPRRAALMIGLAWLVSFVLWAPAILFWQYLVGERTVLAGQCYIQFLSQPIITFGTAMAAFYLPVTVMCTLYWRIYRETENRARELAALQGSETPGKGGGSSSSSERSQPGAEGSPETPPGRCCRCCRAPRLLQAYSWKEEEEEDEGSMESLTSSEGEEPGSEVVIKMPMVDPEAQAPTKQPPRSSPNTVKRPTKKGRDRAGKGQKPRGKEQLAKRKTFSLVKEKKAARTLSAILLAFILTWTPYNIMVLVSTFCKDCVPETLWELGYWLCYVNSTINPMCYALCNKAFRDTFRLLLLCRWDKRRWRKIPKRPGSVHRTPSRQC
KiSS-1 receptor (Homo sapiens), sequence (Q969F8 whole entry, looked up): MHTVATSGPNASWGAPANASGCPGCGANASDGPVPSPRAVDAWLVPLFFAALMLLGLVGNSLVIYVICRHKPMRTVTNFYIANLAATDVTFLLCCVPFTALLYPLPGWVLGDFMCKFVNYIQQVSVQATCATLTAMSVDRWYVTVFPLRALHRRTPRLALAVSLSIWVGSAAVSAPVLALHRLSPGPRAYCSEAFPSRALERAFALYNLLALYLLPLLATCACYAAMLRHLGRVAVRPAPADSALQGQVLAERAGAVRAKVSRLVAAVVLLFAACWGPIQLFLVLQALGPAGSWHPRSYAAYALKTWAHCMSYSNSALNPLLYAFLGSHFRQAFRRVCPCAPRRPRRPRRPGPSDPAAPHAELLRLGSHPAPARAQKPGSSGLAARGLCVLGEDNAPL
Gonadotropin-releasing hormone receptor (Homo sapiens), sequence (P30968 whole entry, looked up): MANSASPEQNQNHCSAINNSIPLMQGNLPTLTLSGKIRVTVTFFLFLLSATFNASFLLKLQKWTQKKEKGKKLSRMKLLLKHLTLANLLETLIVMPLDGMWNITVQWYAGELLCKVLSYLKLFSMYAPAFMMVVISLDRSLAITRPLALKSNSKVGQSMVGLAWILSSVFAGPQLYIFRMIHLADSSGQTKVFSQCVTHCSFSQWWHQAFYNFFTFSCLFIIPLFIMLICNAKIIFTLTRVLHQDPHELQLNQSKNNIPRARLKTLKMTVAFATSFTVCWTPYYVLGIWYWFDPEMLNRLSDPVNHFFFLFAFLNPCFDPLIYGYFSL
D(2) dopamine receptor (Homo sapiens), sequence (P14416 whole entry, looked up): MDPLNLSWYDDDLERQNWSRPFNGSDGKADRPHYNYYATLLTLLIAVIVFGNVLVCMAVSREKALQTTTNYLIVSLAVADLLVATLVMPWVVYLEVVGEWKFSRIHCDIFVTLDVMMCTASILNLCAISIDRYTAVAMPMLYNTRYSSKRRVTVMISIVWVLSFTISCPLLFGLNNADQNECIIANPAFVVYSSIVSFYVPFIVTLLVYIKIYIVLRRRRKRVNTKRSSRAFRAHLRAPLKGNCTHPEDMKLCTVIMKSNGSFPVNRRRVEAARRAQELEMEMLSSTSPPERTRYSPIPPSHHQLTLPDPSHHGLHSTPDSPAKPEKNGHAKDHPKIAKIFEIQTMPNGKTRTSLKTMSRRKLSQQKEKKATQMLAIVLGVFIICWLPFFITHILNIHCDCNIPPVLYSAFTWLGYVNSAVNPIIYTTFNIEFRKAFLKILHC

`NNS(=O)(=O)c1ccc(Oc2ccc(S(=O)(=O)NN)cc2)cc1`: the Potency entry in [1], in assay [2], in [3], in [4], in [5] and in assay [6] was “inactive” throughout. Further, the Potency result in [7], in assay [8], in assay [9], in assay [10], in assay [11] and in assay [12] was “inactive” in each case. For the same compound, the Potency result in assay [13], in assay [14], in assay [15], in [16], in assay [17] and in assay [18] was “inactive” throughout.

As to `CN(CCOc1ccc(CC2SC(=O)NC2=O)cc1)c1ccccn1` (centres undefined), the Potency entry in assay [1], in [2], in [3], in [4], in assay [5] and in assay [6] was “inactive” in each case. Moreover, the Potency entry in [7], in assay [8], in [16], in assay [19] and in assay [18] was “inactive” in each case.

In the case of `CCCCC(CC)COC(=O)c1ccc(O)cc1` (centres undefined), the Potency in [1] is 27.2 µM (active) and 30.6 µM (active); in assay [7], 40.8 µM (active); in assay [8] it was 40.6 µM (active); in assay [10] it was 37.5 µM (active); in assay [15], 40.3 µM (active). Also, the Potency entry in assay [2], in assay [3], in assay [4], in [5], in assay [6] and in assay [11] was “inactive” throughout. Also, the Potency result in assay [12], in assay [13], in assay [16], in assay [17] and in assay [19] was “inactive” each time.

`CCCCCCCCCCCCCCCCI`: the activity change, negative = cytotoxicity in [1] was 1.33% [at 19 µM]; in [7], 1.61% [at 13.5 µM]; in assay [8], -8.29% [at 13.5 µM]. The activity, positive = activation in assay [2] was -9.58% [at 19 µM]. Moreover, the activity change in assay [3] was 0.684% [at 11.8 µM, active compounds read high]. The activation in [4] is 7.41% [at 15.8 µM]; in assay [5], 2.83% [at 11.8 µM]; in [6] it was -0.459% [at 13.5 µM]; in [9], -4.93% [at 13.5 µM]; in assay [13], 1.29% [at 15.8 µM]; in [14] it was -1.28% [at 19 µM]. Also, the activation in [19] is 2.88% [at 19 µM]. Further, the activity, negative = inhibition in [10] is -0.251% [at 12.7 µM]; in [12] it was -11% [at 12.6 µM]. Also, the activity change, negative = inhibition is -14.2% [at 18.9 µM] in [15], 0.138% [at 19 µM] in assay [16] and -1.21% [at 18.9 µM] in [18].

On to `NC(=O)CCCCC(N)=O`, for which the Potency entry in assay [1], in assay [2], in assay [3], in assay [4], in assay [5] and in assay [6] was “inactive” throughout. Further, the Potency result in assay [7], in [8], in assay [9], in assay [11], in assay [12] and in [13] was “inactive” throughout. The Potency result in assay [15], in [16], in assay [17] and in assay [18] was “inactive” throughout.

Regarding `COc1cccc(OC)c1C(=O)O`, the Potency result in assay [1], in assay [2], in assay [3], in assay [4], in [5] and in assay [6] was “inactive” in each case. For the same compound, the Potency entry in assay [7], in assay [8], in assay [9], in assay [10], in [11] and in assay [12] was “inactive” each time. Also, the Potency entry in assay [13], in assay [14], in assay [15], in assay [16] and in assay [19] was “inactive” each time.

Regarding `O=C(CCNNC(=O)c1ccncc1)NCc1ccccc1`, the Potency result in [1], in assay [2], in assay [3], in assay [4], in assay [5] and in [6] was “inactive” throughout. The Potency result in assay [7], in assay [9], in assay [10], in [11], in assay [12] and in assay [13] was “inactive” each time. The Potency entry in assay [14], in assay [15], in [16] and in assay [19] was “inactive” throughout.

As for `CC(=O)[C@H]1CC[C@H]2[C@@H]3CCC4=CC(=O)CC[C@]4(C)[C@H]3CC[C@]12C`, the Potency entry in [1], in assay [2], in [3], in assay [4], in assay [5] and in assay [6] was “inactive” throughout. The Potency entry in assay [7], in assay [8], in assay [16], in [19] and in [18] was “inactive” each time.

As to `N#CC1(O)CCCCC1`, the Potency entry in assay [1], in assay [3], in assay [4], in [5], in [6] and in assay [7] was “inactive” in each case. In addition, the Potency entry in [8], in assay [9], in assay [12], in assay [13], in assay [14] and in assay [15] was “inactive” throughout. Besides, the Potency result in assay [16], in [17], in assay [19] and in assay [18] was “inactive” each time. Moreover, the Potency in assay [2] was 61.6 µM (active).
